# Assay results: PubChem BioAssay (Tox21)
# “And” between values parts separate entries of the source, which are not always exact repeats. Identical values can stand only once. Inconclusive results are not listed. A call without a number means that no potency is given here. Where a structure was tested more than once in an assay, its records may differ in their call. The source made the active and inactive calls. Unless noted, the call rests on the fitted dose curve; in most records, active means well fitted curve in the direction sought with a large enough effect in the repeat runs; inconclusive means weak or mixed curves; inactive means no such curve, though single readings can be large; an effect the other way counts as inactive or inconclusive.
# Assays:
# [1] = biological target: Retinoic acid receptor RXR-alpha (Homo sapiens) (UniProt P19793); assay: qHTS assay to identify small molecule agonists of the RXR signaling pathway (AID 1159527; calls by dose curve; further: nearly all actives have a fitted effect of over 35% in size)
# Sequence of Retinoic acid receptor RXR-alpha (Homo sapiens) (P19793 whole entry, looked up): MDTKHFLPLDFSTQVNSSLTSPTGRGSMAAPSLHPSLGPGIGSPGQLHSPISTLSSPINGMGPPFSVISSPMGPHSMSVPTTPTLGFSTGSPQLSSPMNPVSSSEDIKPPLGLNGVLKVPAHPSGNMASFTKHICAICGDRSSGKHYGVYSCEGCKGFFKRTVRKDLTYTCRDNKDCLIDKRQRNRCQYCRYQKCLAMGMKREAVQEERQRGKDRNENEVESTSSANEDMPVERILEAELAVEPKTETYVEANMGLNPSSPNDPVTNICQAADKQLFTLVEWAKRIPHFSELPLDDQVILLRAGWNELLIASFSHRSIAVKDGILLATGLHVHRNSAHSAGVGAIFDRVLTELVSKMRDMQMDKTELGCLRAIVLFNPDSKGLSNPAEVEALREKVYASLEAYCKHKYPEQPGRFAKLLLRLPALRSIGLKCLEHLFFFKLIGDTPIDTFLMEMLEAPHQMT
# Outline: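 Agonist mode; 9-cis retinoic acid positive control. HEK 293T UAS-bla reporter cells, 2% charcoal-stripped FBS, 16 hr compound exposure at 37 C/5% CO2. LiveBLAzer B/G FRET substrate 2 hr RT; ex 405, em 460/530 nm.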
# [2] = qHTS assay to identify small molecule agonists of the RXR signaling pathway - cell viability counter screen (AID 1159529); further: nearly all actives have a fitted effect of over 50% in size; further: potency means the concentration at half of the fitted maximal effect
# Outline: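 Luminescence from CellTiter-Glo (30 min, RT) measured viability in the same wells as the beta-lactamase reporter readout. Cells: GeneBLAzer RXR-alpha HEK 293T, 2% charcoal-stripped FBS. Compound exposure 16 hr, 37 C.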
# [3] = qHTS assay to identify small molecule antagonists of the retinoid acid receptor (RAR) signaling pathway - cell viability counter screen (AID 1159551); further: nearly all actives have a fitted effect of over 35% in size; further: potency means the concentration at half of the fitted maximal effect
# Outline: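 Retinol-stimulated (1 uM final) C3RL4 cells, compound 6 h, 37 C; readout CellTiter-Glo luminescence (ATP) after 30 min RT incubation.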
# [4] = qHTS assay to identify small molecule antagonists of the retinoic acid receptor (RAR) signaling pathway (AID 1159552; further: nearly all actives have a fitted effect of over 50% in size; further: potency means the concentration at half of the fitted maximal effect)
# Outline: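 Luminescence from a RARE luciferase reporter in C3RL4 cells served as read-out. Cells received compounds together with 1 uM final retinol and incubated 6 hr at 37 C before detection reagent was added for 30 min at room temperature.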
# [5] = qHTS assay to identify small molecule agonists of the retinoic acid receptor (RAR) signaling pathway (AID 1159553); conditions: C3RL4 RARE luciferase reporter, agonist, 6 h; activation: at 73.3 µM (top of the series) unless noted; further: potency means the concentration at half of the fitted maximal effect
# Outline: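 Reporter readout comes from luciferase under RARE control in C3RL4 cells; compound exposure lasts 6 hr at 37 C in 5% CO2, and luminescence is recorded following a 30 min room-temperature incubation with reagent.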
# [6] = qHTS assay to identify small molecule antagonists of the estrogen related receptor (ERR) signaling pathway - cell viability counter screen (AID 1224818);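 further: viability measured after 17.5 h of compound exposure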
# Text: National Center for Advancing Translational Sciences [NCATS]
# NIH Chemical Genomics Center [NCGC]
# U.S. Environmental Protection Agency [EPA]
# National Institutes of Environmental Health Sciences [NIEHS]
# National Toxicology Program [NTP]
# U.S. Food and Drug Administration [FDA]
# Estrogen related receptors (ERRs), the first orphan nuclear receptors discovered, play an important role in the control of cellular energy metabolism. ERRs are required for high-energy production in response to the environmental challenges. ERR-alpha was also identified as an adverse marker for breast cancer progression; ERR-alpha-positive tumors have a poor prognosis. To screen and to identify environmental compounds that perturb the ERR signaling pathways could provide valuable information for potential therapeutic or preventive measures in the treatment of metabolic disease. To differentiate true ERR antagonists or agonist from cytotoxic substances, the assay is multiplexed with cell viability assay.
# Tox21 Assay Protocol Summary:
# The ERR cells were dispensed at 2,000 cells/5 ul/well in 1536-well white plates using a Multidrop dispenser. After the assay plates were incubated at a 37 C/5% CO2 incubator for 6 hours, 23 nL of compounds dissolved in DMSO, positive and negative controls or DMSO only was transferred to the assay plate by a pin tool. The plates were incubated at 37 C for 17.5 hours. 1 ul/well of CellTiter-Fluor reagent was added into the assay plates using a Flying Reagent Dispenser. After 30 min incubation at 37 C/5% CO2, the fluorescence intensity in the plates was measured using a ViewLux plate reader.
# [7] = qHTS assay to identify small molecule antagonists of the estrogen related receptor signaling pathway with the pleiotropic PPARgamma coactivator (PGC) cell viability counter screen (AID 1224822; further: potency means the concentration at half of the fitted maximal effect;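 further: viability read after 17.5 h compound exposure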)
# Outline: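 PGC/ERR cells were plated at 2,000 per well and allowed 6 h to settle before compound addition. Following 17.5 h at 37 C, CellTiter-Fluor reagent was added and fluorescence was read 30 min later.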
# [8] = qHTS assay to identify small molecule antagonists of the estrogen related receptor (ERR) signaling pathway (AID 1224819; further: potency means the concentration at half of the fitted maximal effect; nearly all actives have a fitted effect of over 50% in size)
# Outline: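 Luminescence readout (One-Glo, 30 min, RT) of ERR cell line after 18 h compound exposure at 37 C; cells seeded 2,000/well, pre-incubated 6 h, compounds pinned from DMSO stocks.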
# [9] = qHTS assay to identify small molecule agonists of the estrogen related receptor (ERR) signaling pathway (AID 1224820)
# Outline: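 ERR reporter cell line (from NTP), 2,000 cells/well, incubated 6 h before compound addition, then 18 h at 37 C. Luminescence measured 30 min after One-Glo reagent at room temperature.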
# [10] = system: estrogen-related receptor alpha (ERRalpha) with PGC-1alpha coactivator, human; assay: qHTS assay to identify small molecule antagonists of the estrogen related receptor signaling pathway with the pleiotropic PPARgamma coactivator (PGC) (AID 1224821; calls by dose curve; further: nearly all actives have a fitted effect of over 50% in size; further: potency means the concentration at half of the fitted maximal effect)
# Outline: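 PGC/ERR reporter cell line, plated 6 h before compound addition, then exposed 18 h at 37 °C. Luciferase activity read by luminescence 30 min after One-Glo addition; decrease indicates antagonism.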
smiles,measurement,setting,value
Brc1ccc(Oc2cc(Br)c(Br)cc2Br)c(Br)c1,Potency,[1],inactive
same,Potency,[2],17.4 µM (active)
same,Potency,[3],inactive
same,Potency,[4],inactive
same,Potency,[5],inactive
CCC(C)c1cc([N+](=O)[O-])cc([N+](=O)[O-])c1O (stereo unspecified),Potency,[1],inactive
same,Potency,[2],inactive
same,Potency,[3],inactive
same,Potency,[4],inactive
same,Potency,[5],inactive
CCOP(=S)(OCC)O/N=C(\C#N)c1ccccc1,Potency,[1],inactive
same,Potency,[2],inactive
same,Potency,[3],inactive
same,Potency,[4],inactive
same,Potency,[5],inactive
CCCCCCCCOC(=O)c1ccccc1C(=O)OCCCCCCCC,Potency,[1],inactive
same,Potency,[2],inactive
same,Potency,[3],inactive
same,Potency,[4],inactive
same,Potency,[5],inactive
Nc1ccncc1,Potency,[1],inactive
same,Potency,[2],inactive
same,Potency,[3],inactive
same,outcome,[6],inactive
same,Potency,[7],inactive
O=S(=O)(Oc1ccc(Cl)cc1)c1ccc(Cl)cc1,Potency,[2],inactive
same,Potency,[3],inactive
same,Potency,[4],inactive
same,Potency,[5],inactive
CC(C)=CC1C(C(=O)OCc2coc(Cc3ccccc3)c2)C1(C)C (stereo unspecified),Potency,[3],inactive
same,Potency,[4],inactive
same,Potency,[5],inactive
C#C[C@]1(O)CC[C@H]2[C@@H]3CCC4=CC(=O)CC[C@]4(C)[C@H]3CC[C@@]21C,Potency,[2],inactive
same,Potency,[3],inactive
same,Potency,[4],inactive
same,Potency,[5],inactive
Cc1ccc(N)c(N)c1,Potency,[2],inactive
same,Potency,[3],inactive
same,Potency,[4],inactive
same,Potency,[5],1.54 µM (active) and 1.22 µM (active)
CCc1cccc(CC)c1N(COC)C(=O)CCl,Potency,[2],inactive
same,Potency,[3],inactive
O=C(Nc1ccc(Br)cc1)c1cc(Br)cc(Br)c1O,Potency,[2],24.5 µM (active)
same,Potency,[3],inactive
same,Potency,[4],inactive
same,Potency,[5],inactive
CCOc1cc(C=O)ccc1O,Potency,[2],inactive
same,Potency,[3],inactive
same,Potency,[4],inactive
same,Potency,[5],inactive
Cc1c(COC(=O)[C@@H]2[C@H](/C=C(\Cl)C(F)(F)F)C2(C)C)cccc1-c1ccccc1,Potency,[2],inactive
same,Potency,[3],inactive
same,Potency,[4],inactive
same,Potency,[5],inactive
Nc1ccc(-c2ccc(N)c(N)c2)cc1N,Potency,[2],inactive
same,Potency,[3],inactive
same,Potency,[4],inactive
same,Potency,[5],10.8 µM (active) and 8.63 µM (active)
c1cc(OCC2CO2)ccc1Cc1ccc(OCC2CO2)cc1 (stereo unspecified),Potency,[2],inactive
same,Potency,[3],inactive
same,Potency,[4],inactive
same,Potency,[5],inactive
N[C@@H](Cc1ccc(N(CCCl)CCCl)cc1)C(=O)O,Potency,[2],inactive
same,Potency,[3],inactive
same,Potency,[5],inactive
COc1ccc(C(CN(C)C)C2(O)CCCCC2)cc1 (stereo unspecified),Potency,[1],inactive
same,Potency,[2],inactive
same,Potency,[3],inactive
same,outcome,[6],inactive
same,Potency,[7],inactive
CC(C)Oc1cc(-n2nc(C(C)(C)C)oc2=O)c(Cl)cc1Cl,Potency,[3],inactive
same,Potency,[5],inactive
NNC(=S)NN,Potency,[3],inactive
Cc1ccc(OP(=O)(Oc2ccc(C)cc2)Oc2ccc(C)cc2)cc1,Potency,[2],inactive
same,Potency,[3],inactive
same,Potency,[4],inactive
same,Potency,[5],inactive
OCC(O)CO,Potency,[2],inactive
same,Potency,[3],inactive
same,Potency,[4],inactive
same,Potency,[5],inactive
CCOCN(C(=O)CCl)c1c(C)cccc1CC,Potency,[2],inactive
same,Potency,[3],inactive
same,Potency,[5],inactive
O=P(Oc1ccccc1)(Oc1ccccc1)Oc1ccccc1,Potency,[3],inactive
C#CCOS(=O)OC1CCCCC1Oc1ccc(C(C)(C)C)cc1 (stereo unspecified),Potency,[2],27.6 µM (active) and 43.6 µM (active)
same,Potency,[4],13.7 µM (active) and 15.4 µM (active)
same,Potency,[5],inactive
Oc1c(Cl)c(Cl)c(Cl)c(Cl)c1Cl,Potency,[2],inactive
same,Potency,[3],inactive
same,Potency,[4],inactive
same,Potency,[5],inactive
C=C(C)[C@H]1Cc2c(ccc3c2O[C@@H]2COc4cc(OC)c(OC)cc4[C@@H]2C3=O)O1,Potency,[2],inactive
same,Potency,[5],inactive
same,Potency,[8],0.081 µM (active)
same,Potency,[9],inactive
same,Potency,[10],0.0361 µM (active)
O=[N+]([O-])c1ccc(O)c([N+](=O)[O-])c1,Potency,[2],12.3 µM (active)
same,Potency,[3],inactive
same,Potency,[4],inactive
same,Potency,[5],inactive
Oc1cc(Cl)ccc1Oc1ccc(Cl)cc1Cl,Potency,[1],inactive
same,Potency,[2],17.8 µM (active)
same,Potency,[3],31.4 µM (active)
same,Potency,[9],inactive
same,Potency,[10],inactive
same,Potency,[7],38.6 µM (active)
CCC(CC)Nc1c([N+](=O)[O-])cc(C)c(C)c1[N+](=O)[O-],Potency,[3],inactive
Cc1cc(Cl)ccc1OCCCC(=O)O,Potency,[2],inactive
same,Potency,[3],inactive
same,Potency,[4],inactive
same,Potency,[5],inactive
CCCCCCCCC(=O)NCc1ccc(O)c(OC)c1,Potency,[2],inactive
same,Potency,[3],inactive
same,Potency,[4],inactive
CCOC(=S)S,Potency,[2],23.3 µM (active)
same,Potency,[4],inactive
NNC(N)=S,Potency,[2],18.1 µM (active)
same,Potency,[3],inactive
same,Potency,[4],inactive
O=c1oc2ccccc2c(O)c1C(CC(O)c1ccc(-c2ccc(Br)cc2)cc1)c1ccccc1 (stereo unspecified),Potency,[3],inactive
C[C@]12CCC(=O)C(O)=C1CC[C@@H]1[C@@H]2CC[C@]2(C)C(=O)CC[C@@H]12,Potency,[1],inactive
same,Potency,[3],inactive
CCN(CC)N=O,Potency,[2],inactive
same,Potency,[3],inactive
same,Potency,[4],inactive
same,Potency,[5],inactive
C[C@]12CCC(=O)C[C@@H]1CC[C@@H]1[C@@H]2CC[C@]2(C)[C@@H](O)CC[C@@H]12,Potency,[2],inactive
same,Potency,[3],inactive
same,Potency,[4],42.7 µM (active) and inactive
same,Potency,[5],inactive
CC(C)(OOC(C)(C)c1ccccc1)c1ccccc1,Potency,[3],inactive
same,Potency,[4],inactive
same,Potency,[5],inactive
Nc1ccc(-c2ccccc2)cc1,Potency,[2],inactive
same,Potency,[3],inactive
same,Potency,[4],62.8 µM (active) and inactive
same,Potency,[5],35.3 µM (active) and 9.69 µM (active)
Cc1cccc(N)c1N,Potency,[2],inactive
same,Potency,[3],inactive
same,Potency,[4],inactive
same,Potency,[5],1.05 µM (active) and 2.43 µM (active)
CCC(=O)O[C@H]1CC[C@H]2[C@@H]3CCC4=CC(=O)CC[C@]4(C)[C@H]3CC[C@]12C,Potency,[2],49 µM (active)
same,Potency,[3],inactive
same,Potency,[4],48.6 µM (active) and inactive
same,Potency,[5],inactive
O=C1C=CC(=O)C=C1,Potency,[1],inactive
same,Potency,[2],inactive
same,Potency,[3],inactive
same,outcome,[6],inactive
same,Potency,[7],inactive
